Where “and” joins values, the source holds several entries; their conditions need not be identical. Equal values may be shown once. The panel holds about 83,000 compounds, 20% with a hit somewhere; the sample as a whole holds those more often.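 Step 1: grow cells in 96-well plates. Step 2: add test compound at a single concentration. Step 3: incubate 48 h. Step 4: record percent growth.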 A number with no mark means an inactive call. Calls of active or inactive are those of the source. The calls were made as follows: active = growth percent below 10; inactive = the rest.
These compounds were tested on HL-60(TB) leukemia (assay: NCI-60 one-dose screen, 48 h (100 = growth as untreated, 0 = no growth, -100 = all killed)). Conditions: 10 µM unless noted.

Row | Structure (SMILES) | growth
1 | CCCCC[C@@H]1Cc2cc(O)c(C(=O)O)c3c2[C@H](C[C@]2(OC[C@@H](CC(=O)[C@@](C)(CC)C(=O)OC)[C@@H]2C)O3)O1 | 116%
2 | O=C1c2cc3c(cc2-c2c1c1cc(Cl)c(Cl)cc1c(=O)n2C[C@H](O)CO)OCO3 | -22.6% (active)
3 | O=CN1N=C(c2ccc(Cl)cc2)CC1c1cccc(Nc2ccnc3cc(Cl)ccc23)c1 (stereo unspecified) | -24.6% (active)
4 | OCC(O)c1nc2ccc3[nH]ncc3c2c2c1CCCC2 (stereo unspecified) | -16.9% (active)
5 | CCCC(O)Cn1ncc(C(=O)OCC)c1NC(=O)NCc1ccccc1F (stereo unspecified) | 81.6%
6 | Nc1c(C(=O)Nc2ccccc2C(F)(F)F)sc2nc3c(cc12)CCC3 | 86.8%
7 | N#Cc1c(-c2ccccc2)cc(-c2ccccc2)n(CCC(=O)O)c1=O | 13.8%
8 | O=C(c1ccccc1)C1OC1c1ccc([N+](=O)[O-])cc1 (stereo unspecified) | 61.6%
9 | COc1cccc2cc(-c3cc4ccccc4[nH]3)/c(=N/C(=S)Nc3ccccc3)oc12 | 101%
10 | COc1ccc(-c2cc(-c3ccc(Cl)cc3)nc(SCCCCCCC(=O)NO)n2)cc1OC | 19%
11 | CCCC(=O)Oc1ccc(/C(=C(\C)c2ccc(Cl)cc2)c2ccc(OCCN(CC)CC)cc2)cc1 | -49.1% (active)
12 | OCc1c(-c2ccccc2)nc2sccn12 | 130%
13 | CCN(CC)CCOc1ccc(-c2c(-c3ccccc3)c(=O)oc3ccccc23)cc1 | 107%
14 | CC(C)c1ccc2c(c1)CCC1C2CCCC1(C)NCc1ccccc1 (stereo unspecified) | 22.9%
15 | COc1ccc(-c2cc(-c3cc(OC)ccc3OC)[nH]c(=O)c2C#N)cc1 | 18.1%
16 | CCN(CC)CCOc1ccc(/C(=C(/C)c2ccccc2)c2ccc(OC(C)=O)cc2)cc1 | 117%
17 | COc1cc(NC(N)=NCCC(C)(C)c2ccc(C(F)(F)F)cc2)ncc1C#N | -34.6% (active)
18 | N#CCCN1C(=O)CCC1C(=O)O (stereo unspecified) | 85.9%
19 | O=C1NC(=O)C2(CCc3ccccc32)N1 (stereo unspecified) | 93.7% and 106%
20 | Cn1c(I)c(C#C[Si](C)(C)C)c(=O)n(C(=O)c2ccccc2)c1=O | -59% (active)
21 | Cc1nn(Cc2ccccc2)cc1C(=O)Nc1sc2c(c1C(N)=O)CCC(=O)C2 | -4.39% (active)
22 | COc1ccc(C(=O)N2NC(=O)/C(=C/c3ccc(Br)cc3)N=C2c2ccccc2)cc1 | 4.51% (active)
23 | CC[C@]1(O)C[C@@H]2CN(Cc3c([nH]c4ccccc34)[C@@](C(=O)OC)(c3cc4c(cc3OC)N(C)[C@H]3[C@@](O)(C(=O)OC)[C@H](OC(C)=O)[C@]5(CC)[C@@H]6C[C@@H]6CN6CC[C@]43[C@@H]65)C2)C1 | -36.5% (active)
24 | C=C1C(=O)O[C@H]2[C@H]1CC/C(COC(=O)c1cccnc1)=C\CC[C@@]1(C)O[C@@H]21 | 2.18% (active)
25 | CC(C)c1c(C(=O)Nc2ccccc2)c(-c2ccccc2)c(-c2ccc(F)cc2)n1CC[C@@H]1CC=CC(=O)O1 | -27.9% (active)
26 | CCC(CC)C(=O)OC(C)COc1ccc(C(C)(C)C)cc1 (stereo unspecified) | 104%
